The structures appear in SMILES notation. The panel holds about 83,000 compounds, 20% with a hit somewhere; the sample as a whole holds those more often.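 Method: cells in 96-well plates; compound added at one concentration; 48 h incubation; percent growth measured; values under 10 scored active.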 Unmarked numbers belong to inactive results. Calls of active or inactive are those of the source.

This assay has as its system HL-60(TB) leukemia. The assay is described as follows: NCI-60 one-dose screen, 48 h (100 = growth as untreated, 0 = no growth, -100 = all killed). The note with it: 10 µM unless noted.
On to `CCOC(=O)c1ccccc1OC(=O)NNc1ccccc1`, for which the growth is -7.77% (active).

On to `COc1ccc(-c2ccc(-c3ccc(C(=N)N)cn3)s2)cc1`, for which the growth was -37.1% (active).

On to `Cc1nc(Nc2cccc(NC(=O)Nc3ccc(Cl)cc3)c2)c2ccccc2n1`, for which the growth is 78.6%.

Turning to `CCOC(=O)c1c2c(n3ccccc13)C(=O)c1ncccc1C2=O`, the growth was -28.8% (active).

Take `CC(NC(=O)Oc1cccc2ccccc12)c1ccccc1` (stereo not given): the growth is 44.8%.

In the case of `CCOC(=O)/C(C#N)=C/c1cccc(C)c1`, the growth was 86.4%.

As to `CCN(CC)CCOc1ccccc1-n1c(C)ccc1-c1ccccc1`, the growth is 22.4%.

Regarding `Nc1ccccc1-c1cc2c(c3c1[nH]c1ccccc13)CCCCC2`, the growth was 91.6%.

For `CC1(C)CC2(C)OC2C2(C1)N=NC(=Nc1ccccc1)O2` (stereo not given), the growth was 85.2%.

With `Cc1cc(-c2cc(O)ccc2Cl)cc2nnc(Nc3ccc(OCCN4CCCC4)cc3)nc12`, the growth was -63.5% (active).

As for `O=C(N/N=C/c1ccc([N+](=O)[O-])cc1)c1ccc(Br)o1`, the growth was 123%.

Regarding `CCN1C(=S)N(CC)C2C1NC(=S)N2/N=C/C=C/c1ccccc1OC` (stereo not given), the growth is -46.4% (active).

For `CSc1nc(O)c(-c2ccccc2)c(=O)[nH]1`, the growth was 89.5%.

Consider `CC1OC(n2c3ccccc3c3c4c(c5c6ccccc6[nH]c5c32)C(=O)N(CCN[C@@H]2CCC[C@H]2N)C4=O)CC(O)C1O` (stereo not given in full), for which the growth was 29.2%.

`C=C(C)[C@@H]1CC[C@]2(C(=O)N3CCOCC3)CC[C@]3(C)[C@H](CC[C@@H]4[C@@]5(C)C/C(=C/c6ccncc6)C(=O)C(C)(C)[C@@H]5CC[C@]43C)[C@@H]12`: the growth is 26.2%.

On to `COC(=O)c1c2c(c(C)[n+]([O-])c1C)C(=O)C=CC2=O`, for which the growth was -7.95% (active).

As for `CC1(C)CCC(=NNC(N)=S)CC1`, the growth was 109%.

With `CC(=O)O[C@@H]1C[C@]2(C)[C@H]3[C@H](O)C[C@@H]4C5=CC(C)(C)CC[C@]5(C)CC[C@@]4(C)[C@]3(C)CC[C@H]2C(C)(C)[C@H]1O`, the growth is 120%.

With `CCN(CC)CCNC(=O)c1ccc(-c2nc3ccc4[nH]ncc4c3c3c2CCCC3)cc1`, the growth was 67.9%.

`O=C(Nc1cccc2cccnc12)c1cc(C(=O)c2ccc(Cl)cc2)n2ccc(-c3ccncc3)cc12`: the growth was 125%.

As for `Cc1cc(C)c2c(N)c3cccc(C)c3nc2n1`, the growth was -19.1% (active).

For the compound `N#CC1=C(N)Oc2c(sc3c(Br)cccc23)C1c1ccc(Br)cc1` (stereo not given), the growth was 6.12% (active).

Regarding `CCCCNC1(C#N)CCN(Cc2ccccc2)CC1`, the growth was 153%.

Consider `C=CCN(CC=C)C(=O)[C@H](CC)[C@@H]1CC[C@@H](C)[C@@H]([C@H](C)[C@@H](O)[C@@H](C)C(=O)[C@H](CC)C2O[C@]3(C=CC(=O)[C@]4(CC[C@@](C)([C@H]5CC[C@](O)(CC)[C@H](C)O5)O4)O3)[C@H](C)C[C@@H]2C)O1` (stereo not given in full), for which the growth is -25.2% (active).

With `COc1ccc(NC(=O)c2ccc(Cl)cc2Cl)cc1`, the growth is 103%.

Take `O=C1CC(C(F)(F)F)=NN1C(=O)c1nn(-c2ccc(Cl)cc2)cc1O`: the growth is 105%.

For the compound `O=S(=O)(NCCCNc1cc(-c2c(-c3cccc(O)c3)nc3sccn23)ccn1)c1cccc2ccccc12`, the growth is 41.3%.

For `COc1ccc(-c2cc(/C=C/C(=O)c3cc(OC)c(OC)c(OC)c3)[nH]n2)cc1OC`, the growth was -22.9% (active).

On to `O=C1c2ccccc2C(=O)c2c(Nc3ccc(CCO)cc3)ccc(O)c21`, for which the growth is 83.9%.

Regarding `COc1ccc2c(c1)OC13Oc4cc(OC)ccc4C=C1CCCCC3=C2`, the growth is 104%.

In the case of `Cc1ncc(C(=O)Nc2ccc(CN3CCN(C)CC3)c(C(F)(F)F)c2)cc1C#Cc1c(N)ncc2ccccc12`, the growth is -51.1% (active).

For the compound `COc1cc(C2CC(c3ccc(C)cc3)=NN2C=O)ccc1Oc1ccnc2cc(Cl)ccc12` (stereo not given), the growth is 94.8%.

Take `COc1ccc(C(=O)c2cc3c(N)c(C(=O)Nc4cccc(Br)c4C)sc3nc2C)cc1`: the growth is -58.7% (active).

With `CN(C[C@@H]1COCCO1)S(=O)(=O)Nc1ccc2ccc3ncc(-c4cnn(C)c4)cc3c(=O)c2c1`, the growth was 48.1%.

As for `CN(C)CCS(=O)(=O)Nc1cc(-c2ccc3ncc(C#N)c(Nc4ccc(F)c(Cl)c4)c3c2)cnc1Cl`, the growth was -28.4% (active).

Take `COc1cc2ncnc(-n3ncc4cc(NC(=O)Nc5ccccc5)ccc43)c2cc1OC`: the growth is -15.9% (active).

As for `C=C1CCC2C3(C)COC(c4ccccc4Br)OC3CCC2(C)C1C/C=C1/C(=O)OCC1OC(C)=O` (stereo not given), the growth is -48.7% (active).

With `CN1CCN(Cc2ccc(NC(=O)c3cc(C#Cc4cnc(N)c5ncccc45)n(C)n3)cc2C(F)(F)F)CC1`, the growth was 107%.

For `CSc1cccc([N+](=O)[O-])c1`, the growth is 91.7%.

As for `NC(=O)SCC(=O)NNc1ccccc1`, the growth is 101%.
